Hit rate of the full screen: of about 64,000 compounds, fewer than 10 were called active. The list is a sample of the results. A number with no mark means an inactive call.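 The calls were made as follows: active = activation factor of at least 2 at 20 µM, relative to controls; inactive = the rest.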
target: Alkaline phosphatase, tissue-nonspecific isozyme (Homo sapiens) (UniProt P05186); assay: stimulation of alkaline phosphatase TNAP activity – biochemical, luminescent, intermediate phosphate acceptor level, primary screen (AID 813); details: purified TNAP, CDP-star luminescence, 100 mM DEA, 30 min; at 20 µM; stronger effect = higher value; scale: 0 levamisole-inhibited, 1 vehicle-only enzyme
Sequence (P05186 whole entry, looked up): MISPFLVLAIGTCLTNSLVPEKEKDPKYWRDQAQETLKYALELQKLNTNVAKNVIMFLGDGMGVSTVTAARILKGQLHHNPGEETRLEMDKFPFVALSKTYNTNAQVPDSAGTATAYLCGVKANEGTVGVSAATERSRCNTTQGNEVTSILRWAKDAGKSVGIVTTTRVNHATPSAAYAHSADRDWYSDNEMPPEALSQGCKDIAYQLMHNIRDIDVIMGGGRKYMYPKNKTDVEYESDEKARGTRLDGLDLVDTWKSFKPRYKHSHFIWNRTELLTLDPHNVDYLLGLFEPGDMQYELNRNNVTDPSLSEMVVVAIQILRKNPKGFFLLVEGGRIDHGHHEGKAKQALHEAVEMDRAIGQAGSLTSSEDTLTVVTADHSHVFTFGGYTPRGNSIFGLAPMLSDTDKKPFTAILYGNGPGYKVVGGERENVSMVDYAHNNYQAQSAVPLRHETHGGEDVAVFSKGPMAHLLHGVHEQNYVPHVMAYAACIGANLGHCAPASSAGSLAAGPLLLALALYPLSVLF

Row | SMILES | activation factor
1 | CCOC(=O)c1cccc(NC(=O)C2CCCN(S(=O)(=O)c3cnc[nH]3)C2)c1 (stereo unspecified) | 0.9
2 | CN(C)Cc1c(O)ccc2occ(C(O)c3ccccc3)c12 (stereo unspecified) | 0.9
3 | O=C(c1ccccc1)c1ccc(OC(=O)N2CCCC2)cc1 | 0.9
4 | O=C(O)c1cc(S(=O)(=O)N2CCCCCC2)c(Cl)cc1Cl | 1
5 | Cc1nn(C)c(C)c1S(=O)(=O)N1CCc2ccccc21 | 1
6 | NC(=O)CSc1c[nH]c2ccccc12 | 0.9
7 | CCn1nnc(NC(=O)c2cc(Cl)c(OC)c(Cl)c2)n1 | 0.9
8 | O=C1C(C=NCC2CCCO2)=C(O)c2ccccc21 (stereo unspecified) | 1
9 | CCOC(=O)CNC(=O)c1nn(-c2cccc(OC)c2)c(=O)c2ccccc12 | 0.9
10 | CCOC(=O)c1cc2occc2n1CC(=O)NC1CCC(C)CC1 (stereo unspecified) | 0.9
11 | NC(=O)C1CCN(C2OC(=O)c3ccccc32)CC1 (stereo unspecified) | 0.9
12 | Cc1ccc(S(=O)(=O)N2CCC(C(=O)OCC(=O)N3CC(=O)Nc4ccccc43)CC2)cc1 | 0.9
13 | CSCC[C@H](NC(=O)NCc1cccs1)C(=O)O | 0.9
14 | CCOC(=O)C1=C(CNC2CCCCC2)NC(=O)NC1c1cc(C)ccc1C (stereo unspecified) | 0.9
15 | CCOC(=O)C1C(=O)OC2(CCCC2)C1C(=O)OCC (stereo unspecified) | 0.9
16 | CCOC(=O)CSc1nc2c(c(=O)n(Cc3ccccc3Cl)c(=O)n2C)n1C | 0.9
17 | Cc1cc(C)nc(NC2=NCC(=O)N2c2ccc(Cl)cc2)n1 | 0.9
18 | O=C(C1CCCO1)N(Cc1ccccc1)c1ccccc1 (stereo unspecified) | 0.9
19 | CCCNC(=O)C1CC(=O)N(c2ccc(OCC(=O)Nc3cccc(C)c3C)cc2)C1 (stereo unspecified) | 1
20 | CC/C(=N\O)C(C)(C)/[N+]([O-])=C/c1ccc(Br)cc1 | 0.9
21 | CCN1CCCC1CNC(=O)Cn1cnc2ccc(S(=O)(=O)N3CCC(C)CC3)cc2c1=O (stereo unspecified) | 0.9
22 | CCCS(=O)(=O)C(=C1Nc2ccccc2N1)S(=O)(=O)CCC | 0.9
23 | Cc1ccc(N2C(=O)c3oc4ccccc4c(=O)c3C2c2cccnc2)nc1 (stereo unspecified) | 0.9
24 | COC(=O)COc1ccc2oc(=O)cc(C)c2c1 | 1

Row | SMILES | activation factor
25 | CCn1c(SCC(=O)Nc2cc(C)c(Cl)cc2OC)nnc1-c1ccco1 | 1
26 | CC(=O)OC(C(=O)NCCc1ccccc1)c1cccnc1 (stereo unspecified) | 1
27 | COc1ccccc1-n1c(CNC(=O)c2ccccc2)nnc1SCC(=O)Nc1nnc(C)s1 | 1
28 | Cc1ccc(C)c(N2CCN(C(=O)CCCCn3c(=O)[nH]c4ccccc4c3=O)CC2)c1 | 0.8
29 | Cc1ccc(-c2noc(CSc3nnc(-c4ccccc4)n3C)n2)cc1 | 1
30 | Cc1cc(N2C(=O)C(=O)/C(=C(/O)c3ccccc3)C2c2cccc(Br)c2)no1 (stereo unspecified) | 1
31 | Cc1cccc(N2CC(C)Cn3c2nc2c3c(=O)n(CC(=O)OCc3ccccc3)c(=O)n2C)c1 (stereo unspecified) | 0.9
32 | Cc1cc(N2C(=O)C(=O)/C(=C(/O)c3ccc(Cl)cc3)C2c2cccc(Br)c2)no1 (stereo unspecified) | 0.8
33 | Cc1ccc(C(=O)O)cc1S(=O)(=O)NCC1CCCO1 (stereo unspecified) | 0.9
34 | Cc1cc(Nc2ccccc2)n(CCC#N)n1 | 1
35 | Fc1cc(F)c2nc(N3CCOCC3)sc2c1 | 0.9
36 | CC1CN(C(=O)c2ccc3c(c2)OCO3)OC(c2ccccc2)O1 (stereo unspecified) | 1
37 | COc1cccc(N(C(=O)c2ccn[nH]2)C2(C(=O)Nc3c(C)cccc3C)CCCCC2)c1 | 2.8 (active)
38 | CCOc1cc(S(=O)(=O)NC2CC(C)(C)NC(C)(C)C2)ccc1F | 0.9
39 | Cc1ccc(S(=O)(=O)NCC(=O)OCC(=O)N2CCc3ccccc32)cc1 | 0.8
40 | CCc1nc(C)cn1S(=O)(=O)c1cc(OC)c(C)cc1C | 0.9
41 | CC(=NCc1ccco1)C1=C(O)c2ccccc2C1=O | 0.9
42 | O=C(CN(Cc1ccccc1)C(=O)c1ccc2c(c1)OCCO2)NCc1ccc2c(c1)OCO2 | 0.9
43 | Cc1ccc(S(=O)(=O)NCc2csc(C)n2)c(C)c1 | 0.9
44 | COc1ccc(C(=O)CSc2nccc(=O)[nH]2)cc1 | 1
45 | Cc1ncn(C23CC4CC(CC(O)(C4)C2)C3)n1 | 1
46 | CC(=O)N1CCN(CCN=CC2=C(O)CC(C)(C)CC2=O)CC1 | 0.9
47 | O=C(OC(C(=O)NC1CCCC1)c1ccc(F)cc1)c1ccno1 (stereo unspecified) | 0.9
48 | Cc1ccc(C)n1C(Cc1ccccc1)C(=O)O (stereo unspecified) | 0.8

Row | SMILES | activation factor
49 | O=C(Nc1ccon1)c1sc2ccccc2c1Cl | 1
50 | CC(=O)N1CCc2cc(S(=O)(=O)Nc3ccccc3N3CCN(C)CC3)ccc21 | 1
51 | CC1(C)CC(=O)C=C(NC2CC(C)(C)NC(C)(C)C2)C1 | 0.9
52 | CC(C)(C)n1nnc(CCc2nnn(C(C)(C)C)n2)n1 | 0.9
53 | CCCCOc1ccc(C(=O)NCc2ccco2)cc1 | 0.9
54 | O=S(=O)(O)c1nc2ccccc2n1Cc1ccc(Cl)cc1Cl | 0.9
55 | COc1ccc(S(=O)(=O)N2CCN(c3ncnc4c(-c5ccccc5)nsc34)CC2)cc1 | 0.9
56 | COc1ccc(S(=O)(=O)N2CCCC(C(=O)Nc3ccc(NC(=O)c4ccccn4)cc3)C2)cc1 (stereo unspecified) | 0.8
57 | CC(C)(CNCC(O)c1ccccc1)N1CCOCC1 (stereo unspecified) | 0.9
58 | Cn1c(=NC(=O)c2ccco2)sc2cccc(F)c21 | 0.9
59 | CC1(C)Cc2c(sc3nc4n(c(=N)c23)CCCCC4)CO1 | 0.4
60 | C=CCn1c(C2CC(=O)N(c3ccc(C)cc3)C2)nc2ccccc21 (stereo unspecified) | 0.9
61 | CSCCC1NC2(C(=O)Nc3ccc(Cl)cc32)[C@@H]2C(=O)N(C3CCCC3)C(=O)[C@H]12 (stereo partly specified) | 0.9
62 | CC(C)OCCCNc1nc2c(c(=O)n(Cc3ccccc3F)c(=O)n2C)n1C | 0.9
63 | Cc1ccc(S(=O)(=O)NC(C)C(=O)Nc2ccccc2C(=O)N2CCCC2)cc1 (stereo unspecified) | 0.9
64 | CC(=O)N=c1ncn(CC(COC(C)=O)OC(C)=O)c2nc[nH]c12 (stereo unspecified) | 0.9
65 | O=C(CNC(=O)c1ccco1)OCC(=O)c1ccccc1 | 0.9
66 | O=C(CSc1nnc(-c2cccs2)n1Cc1ccco1)c1ccc2c(c1)OCO2 | 0.9
67 | CCc1nc2oc3ccccc3c(=O)c2c(=O)n1Cc1ccc(OC)cc1 | 0.9
68 | O=C(Cc1c(F)cccc1Cl)N1CCN(C(=O)c2ccco2)CC1 | 0.8
69 | CC(=O)N(CC1CCCO1)C1(C(=O)NC2CCCC2)CCCCC1 (stereo unspecified) | 1
70 | O=C1c2ccccc2C(O)N1Cc1ccccc1 (stereo unspecified) | 1
71 | OCCCN1c2ccccc2Nc2nnc(-c3ccccc3)cc21 | 4.3 (active)

Reference: PubChem BioAssay AID813 (Sanford-Burnham Center for Chemical Genomics, 2007)
